The values below come from PubChem BioAssay (NCI).

Assay in all cases: NCI-60 one-dose screen, 48 h (100 = growth as untreated, 0 = no growth, -100 = all killed)
What all share (conditions): 10 µM unless noted

In assay [1] the test system is NCI-H23 lung.
The subject of assay [2] is NCI-H226 lung.
The test system of assay [3] is NCI-H322M lung.
Assay [4] concerns HOP-62 NSCLC.
Assay [5] deals with NCI-H460 lung.
For assay [6], the system named is HOP-92 NSCLC.
Assay [7] relates to NCI-H522 lung.
Assay [8] has as its system A549/ATCC NSCLC.
Assay [9] concerns 786-0 renal.
Assay [10] relates to COLO 205 colon.

About 83,000 compounds went through this panel and 20% of them were active in at least one assay; those are over-represented in the sample as a whole.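 Assay: single dose, 48 h. Readout: percent growth (0 = no net growth; negative = cell death). Active: <10.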 Unmarked numbers belong to inactive results. The source made the active and inactive calls.

Consider `COc1ccc(C(=O)CC#N)cc1`, for which the growth was 107% in [1]; 98% in assay [2]; 120% in assay [3]; 122% in assay [4]; 108% in [5]; 119% in [6]. The growth is 113% in [7], 104% in assay [8], 107% in [9] and 117% in assay [10].

As for `O=C1c2ccccc2C(=O)c2c([N+](=O)[O-])ccc(Cl)c21`, the growth in assay [1] was 89.3%; in [2], 102%; in assay [3] it was 99.7%; in [4], 111%; in assay [5] it was 101%; in [6], 76.5%. Moreover, the growth was 59.2% in [7], 93.7% in assay [8], 96.6% in [9] and 116% in assay [10].

With `CC(=O)c1cc2c(N)c(C(=O)Nc3cccc4ccncc34)sc2nc1C`, the growth in assay [1] was 102%; in [2] it was 104%; in assay [3], 105%; in [4] it was 91.8%; in [5], 104%; in assay [6], 75.2%. For the same molecule, the growth in assay [7] is 96%; in assay [8] it was 97.9%; in [9], 98.5%; in [10] it was 102%.

With `COc1cccc(-c2ccc3c(c2)NC(=O)/C3=C\c2ccc[nH]2)c1`, the growth is 31.4% in assay [1]; 50.5% in assay [2]; 45.2% in assay [3]; 62.7% in [4]; 11.5% in [5]; 93.5% in assay [6]. The growth was 10.4% in assay [7], 57.1% in [8], 48.1% in [9] and 30% in [10].

On to `O=C(/C=C(O)/C=C/c1ccc(SC(F)(F)F)cc1)/C=C/c1ccc(SC(F)(F)F)cc1`, for which the growth was 83.2% in assay [1]; 100% in [2]; 102% in assay [3]; 101% in [4]; 91.1% in assay [5]; 93% in assay [6]. Also, the growth is 93.7% in assay [7], 95.4% in assay [8], 87.2% in assay [9] and 114% in assay [10].

Regarding `Cc1ccc(/C=N/NC(=O)CSc2nc3ccccc3c(=O)n2Cc2ccc(S(N)(=O)=O)cc2)cc1`, the growth in [1] was 91.5%; in assay [2], 84.6%; in assay [3], 102%; in assay [4], 85.7%; in assay [5], 98.5%; in assay [6] it was 109%. Besides, the growth in [7] is 42.5%; in [8], 85.9%; in assay [9], 99.3%; in [10] it was 105%.

As for `CCCNC(=O)Oc1ccc(/C(=C(\C)c2ccccc2)c2ccc(OCCCN(C)C)cc2)cc1`, the growth is 75.6% in [1]; 102% in assay [2]; 81.2% in [3]; 78.3% in assay [4]; 75.1% in assay [5]; 68.2% in [6]. In addition, the growth was 79.6% in [7], 70% in assay [8], 58.6% in assay [9] and 52.8% in assay [10].

With `COc1cc2nc(-c3ccc(C(F)(F)F)cc3)cc(OCCCN3CCOCC3)c2cc1OC`, the growth is 56.5% in assay [1]; -10.5% (active) in assay [2]; 57.2% in assay [3]; 51.9% in assay [4]; 18.5% in [5]; 11.2% in assay [6]. Also, the growth in [7] was 14.6%; in assay [8], 29%; in assay [9] it was 21.5%; in assay [10], 20%.

For the molecule `COc1cc(C2C3CC4CCCC[C@H]4N3[C@@]3(C(=O)Nc4cc(Cl)ccc43)C2C(=O)c2nc3ccccc3[nH]2)cc(OC)c1OC` (stereo not given in full), the growth in assay [1] was 75.1%; in [2], 76.1%; in assay [3] it was 88.3%; in [4], 90.1%; in assay [5], 42%; in assay [6], 64.2%. The growth in assay [7] was 68.2%; in assay [8], 43.3%; in assay [9], 67%; in assay [10], 59.7%.

`Clc1ccc(-c2ccc(CNCC3CCNCC3)o2)c(-c2ccccc2)c1`: the growth in assay [1] is -39.8% (active); in [2], -12.1% (active); in assay [3], -25.7% (active); in [4] it was -78.3% (active); in assay [5] it was -86.7% (active); in assay [6], -39.3% (active). Also, the growth in [7] was -70.7% (active); in assay [8], -79.5% (active); in assay [9], -90.2% (active); in assay [10] it was -76.3% (active).

With `C=C1C(=O)O[C@H]2[C@H]1CC/C(CNC(=O)/C=C/c1cccc(OC)c1)=C\CC[C@@]1(C)O[C@@H]21`, the growth in assay [1] was 64.4%; in [2], 73.6%; in assay [3] it was 72.6%; in [4], 68.7%; in assay [5], 76%; in assay [6], -31.7% (active). For the same molecule, the growth is -69.4% (active) in [7], 47.2% in assay [8], -59.2% (active) in assay [9] and -56.5% (active) in assay [10].

Turning to `Cc1ccc(NS(=O)(=O)c2ccc(-c3cnc(C4CC4)o3)cc2)cc1C(F)(F)F`, the growth in [1] is 72.8%; in [2], 77.9%; in [3], 88.7%; in assay [4], 60.7%; in assay [5], 55.8%; in assay [6] it was 83.3%. For the same molecule, the growth in assay [7] was 39.9%; in [8] it was 55.2%; in assay [9] it was 85.5%; in assay [10] it was 67.5%.

For `O=C(CSc1nc2ccccc2[nH]1)NCc1ccccc1`, the growth in assay [1] was 100%; in assay [2], 95.9%; in [3], 97.4%; in assay [4], 88.5%; in assay [5], 103%; in [6] it was 105%. Also, the growth in assay [7] is 98.3%; in [8] it was 100%; in [9], 102%; in assay [10], 111%.

`CCCN1[C@@H]2CC[C@H]1/C(=C\c1ccc(OC)c(OC)c1)C(=O)/C2=C/c1ccc(OC)c(OC)c1`: the growth in [1] was 23.8%; in [2] it was 67.3%; in [3] it was 46.7%; in [4], 68.2%; in assay [5], 39.6%; in [6], 39.8%. Besides, the growth was 47.8% in [7], 49.3% in assay [8], 63.8% in assay [9] and 51.4% in [10].

For the molecule `COc1ccc(C(=O)c2cc(C)c(OC)c(C)c2)c(OC)c1NC(C)=O`, the growth in assay [1] was 29.5%; in assay [2], 17.4%; in assay [3], 42.7%; in assay [4], 20.3%; in assay [5], 3.32% (active); in assay [6] it was 6.76% (active). Moreover, the growth is 13.4% in assay [7], 18.1% in [8], 13.7% in assay [9] and -5.99% (active) in [10].

On to `Cc1ccc(NC(=O)c2cc(-c3nc4ccccc4s3)c(=O)n(NS(=O)(=O)c3ccc(Cl)cc3)c2N)cc1`, for which the growth is 102% in assay [1]; 80.6% in assay [2]; 97.8% in assay [3]; 106% in assay [4]; 105% in assay [5]; 103% in assay [6]. For the same molecule, the growth in [7] is 94.4%; in assay [8] it was 100%; in assay [9], 101%; in assay [10], 114%.

As for `O=C(O)c1ccc(-c2nn(-c3ccc(C(F)(F)F)cc3)cc2CNc2ccc(Oc3ccccc3)cc2)cc1`, the growth in assay [1] is 91.7%; in assay [2] it was 86.8%; in [3], 70.8%; in assay [4] it was 103%; in [5] it was 87.4%; in [6], 93.3%. Also, the growth in assay [7] is 80.2%; in assay [8], 47.9%; in assay [9], 93.4%; in [10] it was 111%.

Regarding `COc1ccc(C/C(C)=C(/c2ccc(OCCCN(C)C)cc2)c2ccc(OC(C)=O)cc2)cc1`, the growth in [1] was 80.7%; in assay [2], 98%; in assay [3] it was 94.5%; in assay [4], 83.2%; in assay [5], 73.1%; in assay [6], 64.5%. Also, the growth in assay [7] was 95.5%; in assay [8] it was 74.3%; in assay [9] it was 63.2%; in assay [10], 50.1%.

For `COc1ccc(-c2cnc3c(-c4cccc5cnccc45)cnn3c2)cc1`, the growth in [1] was 74.5%; in [2], 29.3%; in [3], 68.3%; in [4], 55.1%; in [5] it was 23.4%; in assay [6] it was 63%. The growth in assay [7] is 48.3%; in assay [8], 39.8%; in assay [9], 29.4%; in assay [10], 67.8%.

Regarding `C=C(C)[C@@H]1CC[C@]2(C(=O)N3CCN(C)CC3)CC[C@]3(C)[C@H](CC[C@@H]4[C@@]5(C)C/C(=C/c6ccncc6)C(=O)C(C)(C)[C@@H]5CC[C@]43C)[C@@H]12`, the growth in assay [1] was 74.4%; in assay [2], 61.9%; in assay [3] it was 85.4%; in assay [4] it was 85.1%; in assay [5], 37.2%; in assay [6], 39.7%. Further, the growth in assay [7] is 47.6%; in assay [8] it was 40.4%; in [9], 65%; in [10], 53.7%.

For the molecule `O=S(=O)(Nc1ccc(-n2cnc3cc(-c4ccc(O)cc4)ccc32)cc1)c1ccccc1`, the growth in assay [1] was 99.8%; in assay [2], 92.1%; in assay [3] it was 93%; in assay [4] it was 102%; in assay [5], 95.1%; in assay [6], 130%. Also, the growth was 50.8% in [7], 77.2% in assay [8], 101% in assay [9] and 136% in assay [10].

Take `C/C(=N\Nc1cc(C)nc2ccc(Br)cc12)c1ccc([N+](=O)[O-])cc1`: the growth was 88.4% in assay [1]; 90% in assay [2]; 82.7% in assay [3]; 76.9% in assay [4]; 69.8% in assay [5]; 77% in [6]. In addition, the growth was 76.6% in [7], 78.6% in assay [8], 10% in [9] and 31.8% in [10].

For `CCOC(=O)CC1CSC(N/N=C/c2ccc(-n3cccn3)cc2)=N1` (stereo not given), the growth in assay [1] is 101%; in [2] it was 95%; in assay [3], 104%; in assay [4], 105%; in assay [5] it was 107%; in assay [6], 99.3%. Also, the growth was 99.1% in [7], 93.1% in [8], 108% in [9] and 126% in [10].

Turning to `Cn1cc(-c2nc(-c3c[nH]c4c(Cl)nccc34)cs2)c2cc(F)ccc21`, the growth in [1] was 104%; in assay [2] it was 95.5%; in assay [3] it was 102%; in assay [4] it was 88.5%; in assay [5] it was 98.3%; in [6], 98.2%. Further, the growth in assay [7] is 90.2%; in assay [8], 74.5%; in assay [9], 94.7%; in assay [10], 99.8%.

Regarding `COc1cc(/C(C)=C(\c2ccc(Cl)cc2)c2ccc(OCCN(C)C)cc2)ccc1F`, the growth is 76.5% in [1]; 91% in [2]; 69% in assay [3]; 87.6% in assay [4]; 7.61% (active) in assay [5]; 44.6% in assay [6]. Also, the growth in [7] was 80.2%; in assay [8], 63.4%; in [9] it was 65.7%; in assay [10], -33.8% (active).

In the case of `COc1ccc(/C=C2\Oc3cc(OCCCCCN4CCCCC4)ccc3C2=O)cc1OC`, the growth in [1] was 78.6%; in assay [2] it was 83.1%; in [3], 97.9%; in assay [4], 97.4%; in assay [5], 59.2%; in assay [6], 54.4%. For the same molecule, the growth is 89.9% in assay [7], 88.7% in [8], 84.4% in assay [9] and 98.5% in assay [10].
